The structures appear in SMILES notation. “And” between values parts separate entries of the source, which are not always exact repeats. Equal values may be shown once. The source made the active and inactive calls. Rule for the calls: active = hit-call score of the fitted dose curve at least 0.9, where 1 is the maximum; inactive = score below 0.9.

The term AC50 denotes the midpoint of the concentration-response curve, whichever way the signal moves.

Read-out in the assay: Transforming growth factor beta 1 (TGFb1), TGFB1 (gene 7040)
In words: BSK_KF3CT_TGFb1: BioMAP Diversity Plus: KF3CT Assay for Transforming growth factor beta 1 (TGFb1) Biomarker Activity (AID 2283072). Particulars: primary human keratinocytes with fibroblasts; actives raise or lower the signal. Here is the method:
BSK_KF3CT is a cell-based, multiplexed-readout assay that uses keratinocytes and foreskin fibroblasts, a human skin primary cell co-culture, with measurements taken at 24 hours after chemical dosing in a 96-well plate.BSK_KF3CT_TGFb1 is an assay component measured in the BSK_KF3CT assay. It measures TGF-b1 antibody related to regulation of gene expression using ELISA technology.Data from the assay component BSK_KF3CT_TGFb1 was analyzed into 1 assay endpoint. This assay endpoint, BSK_KF3CT_TGFb1, was analyzed with bidirectional fitting relative to DMSO as the negative control and baseline of activity. Using a type of binding reporter, gain or loss-of-signal activity can be used to understand changes in the signaling as they relate to the gene TGFB1. Furthermore, this assay endpoint can be referred to as a primary readout, because this assay has produced multiple assay endpoints where this one serves a signaling function. To generalize the intended target to other relatable targets, this assay endpoint is annotated to the growth factor intended target family, where the subfamily is transforming growth factor beta.
The levels of cell surface (or secreted, indicated by the prefix "s") biomarker endpoints were measured by ELISA. Overt cytotoxicity to cells in confluent adherent cultures (all systems other than the BT system) was assessed by measuring total protein levels using sulforhodamine B (SRB) staining in parallel cultures at the time of biomarker measurements, indicated as SRB endpoints. For proliferation assays for adherent cell types, individual cell types are cultured at sub-confluence and relative cell numbers quantified by SRB staining at time points optimized for each system (48 h: 3C and CASM3C systems; 72 h: BT and HDF3CGF systems; 96 h: SAg system). SRB was performed by staining cells with 0.1% SRB after fixation with 10% TCA and reading wells at 560 nm.Viability and proliferation of PBMC (T cells) was quantified by Alamar Blue reduction for the SAg and BT systems. For PBMC viability (referred to as PBMC Cytotoxicity within the assay endpoint names), cells were plated (75,000/well in a 96-well plate) and then chemical samples added for 1 h before addition of activators, SEB and TSST-1 (20 ng/mL final concentration each). Cells were incubated for 90 h. Then, Alamar Blue (20 uL/well) (Invitrogen, Cat DAL1100) was added for 6 h, and the plates were read with a fluorescence microplate reader at 546/580 nm (excitation/emission). For PBMC proliferation, cells were plated and activated as above but incubated for only 16 h prior to addition of Alamar Blue. Plates were read after 6 h.
Take `C#C[C@]1(O)CC[C@H]2[C@@H]3CCC4=CC(=O)CC[C@@H]4[C@H]3CC[C@@]21CC`: the result was inactive.
As for `N[C@@H](Cc1cc(I)c(Oc2ccc(O)c(I)c2)c(I)c1)C(=O)O`, the outcome was inactive.
As to `CCCN(CCC)c1c([N+](=O)[O-])cc(C(F)(F)F)c(N)c1[N+](=O)[O-]`, the AC50 is 32.1 µM (active).
As to `COC(=O)c1c(Cl)nn(C)c1S(=O)(=O)NC(=O)Nc1nc(OC)cc(OC)n1`, the result was inactive.
As for `C#CCOC(=O)[C@@H](C)Oc1ccc(Oc2ncc(Cl)cc2F)cc1`, the result was inactive.
Turning to `CCCCOC(=O)C(C)Oc1ccc(Oc2ccc(C(F)(F)F)cn2)cc1` (stereo not given), the result was inactive.
In the case of `CCN(Cc1c(F)cccc1Cl)c1c([N+](=O)[O-])cc(C(F)(F)F)cc1[N+](=O)[O-]`, the result was inactive.
Take `Oc1ccc(C(c2ccc(O)cc2)C(Cl)(Cl)Cl)cc1`: the result was inactive.
As for `CC(C)(c1ccc(O)cc1)c1ccc(O)cc1`, the result was inactive.
As for `O=C(c1ccccc1)C1CCCCC1`, the outcome was inactive.
As to `COC(=O)c1cccc(C)c1S(=O)(=O)NC(=O)Nc1nc(OCC(F)(F)F)nc(N(C)C)n1`, the result was inactive.
On to `O=C(Nc1ccc([N+](=O)[O-])cc1Cl)c1cc(Cl)ccc1O`, for which the outcome was inactive.
Take `CCOC(=O)NCCOc1ccc(Oc2ccccc2)cc1`: the result was inactive.
Consider `CCCOC(=O)NCCCN(C)C`, for which the outcome was inactive.
Still for that read-out and setting: the result for `C[C@]12CC[C@@H]3c4ccc(O)cc4C[C@@H](CCCCCCCCCS(=O)CCCC(F)(F)C(F)(F)F)[C@H]3[C@@H]1CC[C@@H]2O` (stereo not given in full) reads “inactive”; that for `CCOC(=O)c1ccc(O)cc1`, “inactive”.
As for `c1ccc(Nc2ccccc2)cc1`, the result was inactive.
Consider `CN(C)C(=O)Nc1ccc(Cl)c(Cl)c1`, for which the outcome was inactive.
For `C[C@]12C[C@H](O)[C@H]3[C@@H](CCC4=CC(=O)CC[C@@]43C)[C@@H]1CC[C@@H]2C(=O)CO`, the result was inactive.
Turning to `CCOC(=O)[C@H](C)Oc1ccc(Oc2nc3ccc(Cl)cc3o2)cc1`, the result was inactive.
In the case of `COC(=O)c1ccc(CNS(C)(=O)=O)cc1S(=O)(=O)NC(=O)Nc1nc(OC)cc(OC)n1`, the outcome was inactive.
Turning to `CC(C)(C)[C@@H](O)[C@@H](Cc1ccc(Cl)cc1)n1cncn1`, the outcome was inactive.
Consider `COc1c(Cl)ccc(Cl)c1C(=O)O`, for which the outcome was inactive.
The same measure, in the same setting: the same measure for `O=C(c1ccc(O)cc1O)c1ccc(O)cc1O`: “inactive”; for `CCCCOC(=O)[C@@H](C)Oc1ccc(Oc2ccc(C(F)(F)F)cn2)cc1`: “inactive”.
Take `C=CCOC(Cn1ccnc1)c1ccc(Cl)cc1Cl` (stereo not given): the outcome was inactive.
Still for that read-out and setting: the same measure for `Cc1nn(C)c(Oc2ccccc2)c1C=NOCc1ccc(C(=O)OC(C)(C)C)cc1`: “inactive”.
As to `N#CSCSc1nc2ccccc2s1`, the AC50 is 10.2 µM (active) and 11.5 µM (active).
For the molecule `S=C([S-])NCCNC(=S)[S-].[Mn+2]`, the outcome was inactive.
As to `CCSC(=O)N(CC(C)C)CC(C)C`, the result was inactive.
For the molecule `CC(C)CCCCCCc1ccc(O)cc1`, the AC50 was 5.58 µM (active).
For `CCCCC(CC)CN1C(=O)C2C3C=CC(C3)C2C1=O` (stereo not given), the outcome was inactive.
`CC1(C)C(C=C(Cl)Cl)C1C(=O)OCc1cccc(Oc2ccccc2)c1` (stereo not given): the outcome was inactive.
For `CCOC(=O)C(C)Oc1ccc(Oc2cnc3cc(Cl)ccc3n2)cc1` (stereo not given), the result was inactive.
Take `CCCCCCC(C)OC(=O)COc1nc(F)c(Cl)c(N)c1Cl` (stereo not given): the AC50 is 31.3 µM (active).
On to `COc1nc(C)nc(NC(=O)NS(=O)(=O)c2ccccc2OCCCl)n1`, for which the result was inactive.
Consider `CCCN(CCC)C(=O)SCC`, for which the result was inactive.
As to `CSC(=O)c1cccc2nnsc12`, the result was inactive.
Regarding `S=C(S)NCCNC(=S)S.[Mn+2].[S-]C([S-])=NCCN=C([S-])[S-].[Zn+2]`, the outcome was inactive.
Still for that read-out and setting: the same measure for `COC(=O)c1ccccc1C(=O)O`: “inactive”.

For the origin of these results see PubChem BioAssay (EPA / NIEHS).
